The values below come from PubChem BioAssay (NCI).

Molecules are shown by their SMILES. This is part of a sample that, as a whole, favours compounds with a hit. Of some 83,000 tested, about 20% had one in any assay.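 Cells were grown in 96-well plates and exposed to the test compound at a single concentration for 48 hours; results are reported as percent growth, with values below 10 considered active.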 Values without a mark were called inactive. Activity calls are given as the source filed them.

What all share (experiment): NCI-60 one-dose screen, 48 h (100 = growth as untreated, 0 = no growth, -100 = all killed)
What all share (conditions): 10 µM

The test system of assay [1] is SR leukemia.
Assay [2] relates to RPMI-8226 leukemia.
Assay [3] deals with OVCAR-8 ovarian.
Assay [4] concerns OVCAR-5 ovarian.
In assay [5] the test system is SK-OV-3 ovarian.
Assay [6] has as its system IGROV1 ovarian.
Assay [7] relates to OVCAR-3 ovarian.
The subject of assay [8] is HS 578T breast.
Assay [9] deals with NCI/ADR-RES ovarian.
Assay [10] has as its system OVCAR-4 ovarian.

`O=C(c1ccc(O)cc1)c1ccc(O)cc1`: the growth in [1] is 88.7%; in [2], 107%; in [3] it was 99.9%; in assay [4] it was 105%; in assay [5], 114%; in assay [6], 108%. Further, the growth in [7] was 111%; in assay [8], 107%; in assay [9], 110%.
As for `CC1(C)N=C(N)N=C(N)N1c1cccc(Br)c1`, the growth in [1] was 49.4%; in [2], 43.9%; in assay [3] it was 33.1%; in assay [10] it was 49.7%; in assay [5], 44.3%; in assay [6], 54.9%. Besides, the growth in assay [7] was 52.8%.
Take `O=C(/C(=N/O)c1ccccc1)c1ccccc1`: the growth in assay [1] is 110%; in assay [2], 99.5%; in assay [3] it was 103%; in assay [4] it was 111%; in [10], 102%; in assay [5] it was 106%. The growth in assay [7] was 116%; in assay [8], 101%; in [9], 113%.
For `CCN1C(=O)/C(=C/C=C/N(C)c2ccccc2)SC1=S`, the growth was 73.4% in [1]; 86.8% in assay [2]; 69.2% in assay [3]; 102% in assay [4]; 41.3% in [5]; 81.4% in assay [7]. The results for the growth in assay [8] and in assay [9] were 58.6% and 81.5%, respectively.
In the case of `COc1cc(C(=O)NC(=S)Nc2ccc3ccccc3c2)cc(OC)c1OC`, the growth is 87.4% in assay [1]; 88.9% in [2]; 104% in [3]; 99.9% in [4]; 95.5% in assay [6]; 107% in [7]. Further, the figures for the growth in assay [8] and in [9] were 94.5% and 51.5%, respectively.
`COc1cc(C2NC(=O)C(C#N)=C(Nc3cccc(C)c3)S2)ccc1O` (stereo not given): the growth in assay [1] is 107%; in assay [2] it was 81.4%; in assay [3], 105%; in assay [4], 111%; in assay [10], 102%; in assay [5], 103%. In addition, the growth in [7] was 106%; in assay [8], 96.5%; in [9], 110%.
As to `Cc1ccc(/C(C#N)=C/c2ccc3c(c2)OCO3)cc1`, the growth was 25.5% in assay [1]; 77% in [2]; 94% in assay [3]; 112% in [4]; 82.8% in assay [5]; 72.4% in assay [6]. Further, the results for the growth in assay [7], in [8] and in assay [9] were 73.8%, 83.8% and 44.5%, respectively.
For `O=C(c1ccc(Cl)cc1)c1ccccc1Cl`, the growth in assay [1] was 95.9%; in assay [2] it was 82.8%; in [3], 89.6%; in assay [10], 97%; in [5], 96.3%; in assay [6], 87.9%. In addition, in assay [7], the growth was 118%.
`CC(=O)Oc1ccc(Br)cc1C(=O)O`: the growth in assay [1] is 99.1%; in assay [2] it was 99.5%; in assay [3], 104%; in [10], 104%; in assay [5] it was 98.2%; in assay [6], 98.4%. Besides, the growth in assay [7] was 111%.
As to `N#CC1(Nc2ccc3c4c(cccc24)CC3)CCCCC1`, the growth was 75.4% in assay [1]; 77% in [2]; 99.6% in assay [3]; 110% in assay [4]; 88.3% in assay [6]; 111% in assay [7]. For the same molecule, the values for the growth in [8] and in assay [9] were 97.2% and 103%, respectively.
Regarding `CC(=O)OC(C(=O)O)c1ccccc1` (stereo not given), the growth in assay [1] is 104%; in assay [2], 88.2%; in assay [3] it was 102%; in assay [4], 105%; in [10], 118%; in assay [5], 117%. In addition, the growth in assay [7] was 120%; in [9] it was 108%.
With `CCOC(=O)C/C(C)=N\O`, the growth was 104% in assay [1]; 104% in assay [2]; 109% in [3]; 106% in [4]; 103% in assay [5]; 101% in assay [6]. The growth in assay [7] is 99.9%; in [8], 101%; in assay [9], 96.6%.
As for `CC(C)=C(NC(=O)c1ccccc1)C(=O)O`, the growth in assay [1] is 95.4%; in [2] it was 87.4%; in assay [3] it was 104%; in assay [4], 101%; in assay [10], 118%; in assay [5], 112%. The growth in [7] is 107%; in assay [9], 111%.
Turning to `CC(=O)OCC1OC(OC2=C(CC=C(C)C)C(=O)c3ccccc3C2=O)C(OC(C)=O)C(OC(C)=O)C1OC(C)=O` (stereo not given), the growth in assay [1] is -42.9% (active); in assay [2] it was -13.1% (active); in [3] it was 53.6%; in assay [4], 89.7%; in assay [5], 84.4%; in assay [6], 68%. The values for the growth in [7], in assay [8] and in assay [9] were -33.1% (active), 18% and 32.4%, respectively.
For `Cc1c(C(=O)O)c(=O)n(-c2ccccc2)n1C`, the growth was 123% in assay [1]; 107% in assay [2]; 103% in assay [3]; 110% in assay [4]; 107% in [5]; 117% in assay [6]. Moreover, the figures for the growth in [7] and in [9] were 141% and 101%, respectively.
For `CCOc1ccc(/C=N/N=C(N)N)cc1OCC`, the growth in [1] was 76.3%; in assay [2] it was 101%; in [3], 106%; in assay [4], 101%; in assay [5], 106%; in assay [6], 95.9%. Further, the growth in assay [7] is 107%; in assay [9], 109%.
Regarding `COc1cc(C(=O)N/N=C/c2cccc([N+](=O)[O-])c2)cc(OC)c1OC`, the growth in [1] is 28.5%; in assay [2], 77.1%; in [3], 83.1%; in assay [4], 83.7%; in assay [5], 67.2%; in assay [6] it was 60.6%. For the same molecule, the results for the growth in assay [7], in assay [8] and in [9] were 12.2%, 49.3% and 38.1%, respectively.
